Source: PubChem BioAssay (NCI)
The panel holds about 83,000 compounds, 20% with a hit somewhere; the sample as a whole holds those more often.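 The endpoint reported here, percent growth, reads 100 for growth as untreated, 0 for no net growth and -100 for all cells dead.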 Values without a mark were called inactive. The source made the active and inactive calls. How the source made its calls: active means growth percent below 10; inactive means the rest.

Assays:
Assay in all cases: NCI-60 one-dose screen, 48 h (100 = growth as untreated, 0 = no growth, -100 = all killed)
Details in all cases: 10 µM unless noted
[1] = test system: DU-145 prostate
[2] = test system: K-562 leukemia
[3] = test system: MALME-3M melanoma
[4] = test system: MDA-MB-231 breast
[5] = test system: RXF 393 renal
[6] = test system: SF-268 CNS
[7] = test system: SF-295 CNS
[8] = test system: SF-539 CNS
[9] = test system: UACC-257 melanoma
[10] = test system: M14 melanoma
[11] = test system: HCT-15 colon
[12] = test system: HT29 colon
[13] = test system: SNB-75 CNS
[14] = test system: SNB-19 CNS
[15] = test system: U251 CNS
[16] = test system: PC-3 prostate
[17] = test system: SK-MEL-5 melanoma
[18] = test system: UACC-62 melanoma
[19] = test system: LOX IMVI melanoma
[20] = test system: SK-MEL-28 melanoma

Row | Structure (SMILES) | growth [1] | growth [2] | growth [3] | growth [4] | growth [5] | growth [6] | growth [7] | growth [8] | growth [9] | growth [10] | growth [11] | growth [12] | growth [13] | growth [14] | growth [15] | growth [16] | growth [17] | growth [18] | growth [19] | growth [20]
1 | Clc1ccc(CSC(Cn2ccnc2)c2ccc(Cl)cc2Cl)cc1 (stereo not given) | 68.3% | 10.2% | 21% | 64.7% | 15.3% | 50.2% | 10.7% | 44.4% | 23.1% | 29.7% | 29% | 30.5% | 57.9% | 47.3% | 27.8% | 15% | -9.89% (active) | 29.5% | 18% | 62.3%
2 | COC(=O)[C@@]1(C)CC[C@]2(C)CC[C@]3(C)C4=CC(=O)c5c(cc(O)c(O)c5C)[C@]4(C)CC[C@@]3(C)[C@@H]2C1 | 67.1% | 49% | 106% | 61.4% | 85% | 61.7% | 49.8% | 78% | 41.9% | 66.4% | 36.9% | 90.2% | 112% | 60.5% | 42% | 33.8% | 7.93% (active) | 28.3% | 50.7% | 91.3%
3 | Cc1cc(N(CCCl)CCCl)ccc1C=Nc1ccccc1-c1ccccc1 | 61.2% | 85% | 77.1% | 94.4% | 45.5% | 62.8% | 27.2% | 61.7% | 55.3% | 75.8% | 79.4% | 89.3% | 66.1% | 77.9% | 63.3% | 85.5% | 85.7% | 6.46% (active) | 66.3% | 95.2%
4 | COc1ccc(/C=C\c2cc(OC)c(OC)c(OC)c2)c(NS(=O)(=O)c2ccc(C)cc2)c1O | -14.4% (active) | 17.6% | 92.2% | 14.8% | 32.5% | 19.4% | 16.9% | 1.5% (active) | 66.7% | 9.2% (active) | 15.1% | 17.4% | 41.6% | 48.1% | 20.7% | 36.3% | -42.3% (active) | 53% | 18.3% | 61.7%
5 | CC(=O)[O][Hg][O]C(C)=O | 94.8% | 29.7% | 54.3% | 110% | 98.2% | 96.6% | 90.3% | 108% | 90.8% | 88.3% | 93.8% | 73.8% | 72.6% | 110% | 84.6% | 86.3% | 102% | 97.2% | 70.9% | 106%
6 | O=C(CCCCCNC1=CC(=O)c2ccccc2C1=O)NCCC[Te]c1ccccc1 | -11.6% (active) | 32.7% | -52.3% (active) | -39.8% (active) | 13.8% | -26.7% (active) | -32.5% (active) | -49.7% (active) | 2.91% (active) | -37.6% (active) | -20.1% (active) | -47.5% (active) | -26% (active) | 5.42% (active) | -8.56% (active) | -0.995% (active) | -92.9% (active) | -27.7% (active) | -22.1% (active) | -42% (active)
7 | COc1cccc2c1c(C(=O)C(=O)Nc1cc(C)no1)cn2Cc1ccc(F)cc1 | 74.2% | 13.4% | 69.3% | 77.5% | 77.4% | 64.3% | 73.6% | 67.2% | 81.4% | 45.7% | 29.5% | 24.8% | 53.6% | 66% | 51.7% | 62.5% | 36.3% | 38.7% | 56.1% | 68.3%
8 | C[C@@]12CC[C@@H](O)C[C@@H]1CC[C@H]1[C@H]2CC[C@@]2(C)[C@H](c3ccc(=O)oc3)CC[C@@]12O | -97.4% (active) | 0.291% (active) | -45.4% (active) | -33.9% (active) | -39.9% (active) | -73.1% (active) | -84.5% (active) | -85.4% (active) | -78.8% (active) | -50.7% (active) | -79.7% (active) | -67.5% (active) | -85% (active) | -99.8% (active) | -81.3% (active) | -22.5% (active) | -68.6% (active) | -71% (active) | -74.9% (active) | -43% (active)
9 | NC(N)=N/N=C\c1c[nH]c2ccc(Br)cc12 | 96.2% | 74.6% | 76.8% | 101% | 99% | 64.6% | 79.9% | 84% | 69.3% | 94.1% | 105% | 92.3% | 72.6% | 67.1% | 32.9% | 72.2% | 67.6% | 101% | 93.7% | 100%
10 | O=C1NC(=O)C(=Cc2ccc(OCCCCC3CCCCC3)c(Cl)c2)C(=O)N1 | 106% | 88.3% | 110% | 100% | 103% | 99.7% | 94% | 92.8% | 107% | 86.6% | 98.5% | 92.3% | 96.2% | 100% | 81.7% | 88.4% | 98.3% | 98.3% | 56.1% | 111%
11 | CCCCCCCCCCCCNC(c1ccccc1)C(O)c1ccccc1 (stereo not given) | 83.5% | 24.1% | 68.3% | 39.9% | 59% | 79% | 107% | 87.9% | 99.9% | 93.3% | 66.6% | 52% | 106% | 87.4% | 32% | 79.2% | 96.7% | 96.7% | 49.8% | 97.4%
12 | COC(=O)[C@H](Cc1c[nH]c2ccccc12)NC(=O)[C@@H](OC)[C@@H]1Cc2cc3cc(OC4CC(OC5CC(O)C(O)C(C)O5)C(O)C(C)O4)c(C)c(O)c3c(O)c2C(=O)[C@H]1OC1CC(OC2CC(OC3CC(C)(O)C(O)C(C)O3)C(O)C(C)O2)C(O)C(C)O1 (stereo not given in full) | 12.5% | 4.37% (active) | -47% (active) | -14% (active) | -85.9% (active) | -10.1% (active) | -6.35% (active) | -35.3% (active) | -5% (active) | -60.2% (active) | 15.9% | 4.98% (active) | -88.5% (active) | 7.09% (active) | 6.13% (active) | -10.4% (active) | -72.1% (active) | -52.7% (active) | -3.17% (active) | -27.9% (active)
13 | CNC12C3C4C1C1C2C3C41C(=O)N[C@H](C(=O)N(C)[C@H](C[C@@H](OC(C)=O)c1nc(C(=O)N[C@@H](Cc2ccccc2)C[C@H](C)C(=O)OC)cs1)C(C)C)C1CC1 (stereo not given in full) | -1.19% (active) | 0.86% (active) | 34% | 0.928% (active) | 25.5% | 14.4% | 7.26% (active) | -1.2% (active) | 41.1% | 4.03% (active) | 11.4% | -12.6% (active) | 26.9% | 33.4% | 10.1% | 16.9% | -54.4% (active) | 13.9% | 0.284% (active) | 62.3%
14 | [Cl][Hg][c]1cc(Br)cc(Br)c1 | 79.3% | 6.31% (active) | 69.8% | 19.8% | -18.3% (active) | 25.6% | 80.2% | 38.9% | 58.5% | 46.1% | 38.2% | 46.4% | 21.6% | 17% | -55.9% (active) | 50.3% | 22.1% | 47% | 9.91% (active) | 59.5%
15 | CC(C)(C)C(=O)OCOP(=O)(NCc1ccccc1)C1CCCN(O)C1=O (stereo not given) | 55% | 32.3% | 19.9% | 22.6% | 8.85% (active) | 10.5% | 60.3% | 45.2% | 57.3% | 38.4% | 22.5% | 21.5% | 70.6% | 37.9% | 13.8% | 67.7% | 31.2% | 19.5% | 51.9% | 17%
